GLP1R ag – qHTS of GLP-1 Receptor Agonists; AID 624172, 2012; HEK293 GLP-1R CRE-luciferase, luminescence, 4-6 h; cells express a hypersensitive GLP-1R form; actives 0.007% (n = 380,000); Potency, µM (series often up to 45.6 µM), hits mostly activators; Glucagon-like peptide 1 receptor (Homo sapiens), P43220
Target sequence (P43220 whole entry, looked up): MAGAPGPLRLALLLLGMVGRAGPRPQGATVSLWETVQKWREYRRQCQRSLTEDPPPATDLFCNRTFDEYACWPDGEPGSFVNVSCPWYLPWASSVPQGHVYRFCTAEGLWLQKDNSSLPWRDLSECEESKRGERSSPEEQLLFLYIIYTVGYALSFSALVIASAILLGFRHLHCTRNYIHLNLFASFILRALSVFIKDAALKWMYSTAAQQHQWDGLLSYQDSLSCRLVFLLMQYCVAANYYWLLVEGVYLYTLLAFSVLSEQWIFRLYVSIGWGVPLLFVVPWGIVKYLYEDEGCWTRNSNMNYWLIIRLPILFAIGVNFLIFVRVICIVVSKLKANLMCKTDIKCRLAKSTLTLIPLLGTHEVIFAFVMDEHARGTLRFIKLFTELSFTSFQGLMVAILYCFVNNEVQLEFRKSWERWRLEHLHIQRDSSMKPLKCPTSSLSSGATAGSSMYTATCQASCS
TGFb inhibitor – qHTS for Inhibitors of TGF-b. Potency, µM (doses to about 46.1 µM), usual class: inhibitors. HepG2 CAGA-GFP TGF-b/SMAD3 reporter, GFP fluorescence, 18 h; TGF-beta stimulated, 500 pg/mL final. actives 1.2% (n = 410,000). AID 588855, 2011; also: nearly all actives have a fitted effect of over 65% in size
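Cell-based qHTS in HEPG2 carrying a CAGA-GFP Smad reporter; compounds added before 500 pg/mL final TGF-beta, 18 h incubation at 37 degrees C, GFP fluorescence quantified per cell by imaging cytometry.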
HepG2 viability – qHTS for Inhibitors of TGF-b: Cytotox Counterscreen. HepG2 CAGA-GFP viability, ATP luminescence, 18 h. actives 0.76% (n = 410,000). Potency, µM (series often up to 46.1 µM), actives largely listed as cytotoxic
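HepG2 CAGA-GFP cells (1000/well, DMEM with 1% FBS) received compound, then TGF-beta at 500 pg/mL final, and were incubated 18 hours at 37 degrees C. Viability was read by CellTiter-Glo luminescence. Media-only wells were set as complete cell-killing and DMSO as no toxicity.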
ATXN viability – Viability Counterscreen for Primary qHTS for Inhibitors of ATXN expression; Potency, µM (titrated, usually from 56.7 µM), hits mostly cytotoxic; actives 0.49% (n = 400,000); S2 cells (HEK-293 line with an ATXN2-luciferase reporter) viability, CellTiter-Fluor protease fluorescence, 24 h; also: nearly all actives have a fitted effect of over 40% in size
GLP-1R inv ag – qHTS of GLP-1 Receptor Inverse Agonists (Inhibition Mode). Potency, µM (doses to about 38.3 µM), hits mostly inhibitors. HEK293 GLP-1R CRE-luciferase, luminescence, 24 h; GLP-1R form is constitutively active. AID 624417, 2012. actives 1.6% (n = 410,000); also: nearly all actives have a fitted effect of over 55% in size
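Constitutively active GLP-1R drives a cAMP-responsive luciferase in stably transfected HEK293 cells; test compounds are added after overnight (12 h) attachment and left 24 hr, and signal loss in luminescence marks inhibition.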
ATXN2 expr inh – Primary qHTS for Inhibitors of ATXN expression | HEK-293 ATXN2-luciferase reporter, luminescence, 24 h | Potency, µM (top dose mostly 57 µM), hits mostly inhibitors | actives 0.72% (n = 360,000); also: nearly all actives have a fitted effect of over 55% in size
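ATXN2-luciferase reporter cells (luciferase flanked by upstream and downstream ATXN2 gene portions) were treated 24 h at 37 °C with compounds at up to 57 uM. SteadyGlo luminescence gave expression; GF-AFC fluorescence gave viability.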
Hits are given with their value; 0 = inactive; ? = inconclusive; - = no result shown; [ ] = dose if it differs, or a comment. The list is not random: actives were taken first. Their share in the collection is about 3.7%. Calls follow the shape of the dose curve; as a rule, active = well fitted curve in the direction sought with a large enough effect; inconclusive = small, poorly fitted or top-dose-only effect, or another doubt; inactive = no such curve, though single readings can be large; an effect the other way counts as inactive or inconclusive.

SMILES | GLP1R ag | TGFb inhibitor | HepG2 viability | ATXN viability | GLP-1R inv ag | ATXN2 expr inh
COc1ccccc1CN(C)CC(=O)NC(=O)NC1CCCCC1 | 0 | 0 | 0 | 0 | 4.5µM | 0
O=C(NNc1ccc([N+](=O)[O-])cc1)Nc1ccccc1 | 0 | 0 | 0 | ? | 0 | -
CCOC(=O)Cn1c(S(=O)(=O)Cc2ccc(F)cc2)nc(-c2ccccc2)c1-c1ccccc1 | 0 | 0 | 0 | 0 | 0 | 0
O=C(Nc1ccc(O)c2c(=O)cc(-c3ccccc3Cl)oc12)c1cc(Cl)cc(Cl)c1 | - | 0 | 0 | - | - | -
COc1cccc(CNCCc2c[nH]c3ccccc23)c1OCc1ccccc1 | 0 | ? | 11µM | 0 | ? | ?
Cc1cccc(NC(=S)NC(=O)c2cccs2)n1 | ? | 0 | 0 | 0 | 10µM | 0
COc1ccc(C(=O)/C=C/C(=O)N(Cc2ccccc2OC)C(C(=O)NC2CCCCC2)c2ccncc2)c(O)c1 (stereo not drawn) | 0 | ? | 0 | - | ? | 24µM
C=CCSc1n[nH]c(-c2ccc(OCCCC)cc2)n1 | 0 | ? | 0 | 28µM | ? | ?
CCn1nnnc1Sc1nc(C)nc2scc(-c3ccccc3)c12 | - | 0 | 0 | - | - | -
CN(C)c1c(Br)cc(C=O)cc1Br | - | 0 | 0 | - | - | -
CC(=O)Nc1ccc(SC[C@H](Cc2ccccc2)N2CC[C@@H](N)CCC2=O)cc1 | - | 0 | 0 | - | - | -
CCOC(=O)C1=C(C2=CCCCC2)c2ccc(OC)cc2N(S(=O)(=O)C(F)(F)F)C1C(=O)OCC (stereo not drawn) | 0 | 14µM | 0 | ? | 0 | ?
CN1CC(=O)NC1=N | - | - | - | 0 | - | 0
Cc1cc(Nc2nnnn2-c2ccccc2)n(-c2ccc(Cl)cc2)n1 | 0 | 13µM | 2.8µM | 0 | ? | 0
Cc1ccc(CN(Cc2cc3cc(C)ccc3[nH]c2=O)Cc2nnnn2Cc2ccccc2)cc1 | - | 0 | 0 | - | - | -
COc1ccc(CCN(Cc2ccccn2)C(=S)Nc2cccc(C)c2)cc1OC | 0 | 0 | 5µM | ? | 0[7.66 µM] | 0
CCCCN(CC)C(=O)Nc1ccc2c(c1)N(C)C(=O)c1ccccc1S2 | - | ? | 0 | - | 0 | -
C=CCOC(=O)C1=C(C)NC(C)=C(C(=O)OCC=C)C1/C=C/c1ccccc1 | 0 | ? | 12.6µM | 0 | 5.01µM | 0
CC(C)CC(N)c1csc(Nc2ccc(C(=O)N(C)Cc3ccccc3)cn2)n1 (stereo not drawn) | 0 | ? | 0 | 28µM | ? | 28µM
NC(=S)N=Nc1c(O)n(CCCl)c2ccccc12 | 0 | 0 | 0 | 0 | 2.82µM | 0
NC(c1csc(NC(=O)Nc2ccccc2)n1)C1CCCCC1 (stereo not drawn) | 0 | ? | 0 | 0 | ? | 0
Cc1ccc2c(c1)COc1c3ccc(C(=O)NCC4CC4)cc3nn1-2 | 0 | ? | 0 | ? | 0 | ?
CC(O)(C#Cc1ccc2c(c1)N(c1nc(N)ncc1Cl)CC2)c1nccs1 (stereo not drawn) | - | - | - | - | - | 0
Cc1nc2ccn(Cc3ccco3)c(=O)c2cc1C(=O)NCc1ccc(Cl)cc1 | - | 10µM | 0 | - | ? | -
COc1ccccc1C(NC(=O)C1CCN(CCOc2ccc(Cl)cc2Cl)CC1)c1ccccn1 (stereo not drawn) | 0 | ? | 13µM | 20µM | ? | 32µM
SMILES | GLP1R ag | TGFb inhibitor | HepG2 viability | ATXN viability | GLP-1R inv ag | ATXN2 expr inh
OC1(c2cccnc2)CCN(Cc2ccc3c(c2)CN(Cc2cc(F)ccc2F)CCO3)CC1 | - | - | - | 0 | - | -
c1ccc(CN2CCC(Nc3nc(-c4cccnc4)nc4ccccc34)CC2)cc1 | 0 | 15.8µM | 0 | 0 | 0[0.307 µM] | ?
Cc1nn(Cc2cccc(C(=O)NC3CCCCC3)c2)c(C)c1Cl | 0 | 0 | 0 | 0 | 10µM | 0
COc1c(C)cnc(Cn2cnc3c(Cl)nc(N)nc32)c1C | - | - | - | - | - | 0.19µM
CCOc1ccc(C2c3c(oc4ccc(C)cc4c3=O)C(=O)N2c2nc(C)c(C)s2)cc1OC (stereo not drawn) | - | 0 | 0 | 0 | 0 | 0
CC(C)C1=CC2=CC[C@@H]3[C@](C)(CCC[C@@]3(C)C(=O)O)[C@H]2CC1 | 0 | - | - | - | - | -
CC(=O)Nc1cc2c(cc1Cl)-c1ccccc1C2 | 0 | 0 | 0 | 0 | 0 | 0
CNC(=O)c1ccc(CN(C)C(=O)/C=C/c2ccc(S(=O)(=O)N3CCCCCC3)cc2)cc1 | 0 | 0 | 7.1µM | 0 | 0 | -
Cc1ccc(NNC(=O)c2cc(C(C)(C)C)nn2Cc2ccccc2)cc1 | 0 | 0 | 0 | 0 | 3.2µM | 0
OC(CNCCc1ccc(C(F)(F)F)cc1)COc1ccc2ccccc2c1 (stereo not drawn) | 0 | ? | 0 | - | 0 | 28µM
Cc1ccc(F)cc1S(=O)(=O)NCc1nc(N2CCCC2)c2cccc(C)c2n1 | - | - | - | 0 | - | -
COc1cccc(N2C(N)=NC(N)=NC2(C)C)c1 | 0 | 0 | 0 | 0 | 0 | 0
O=C(NCCc1ccccc1)c1ccc2c(c1)OCCCO2 | 0 | 0 | 0 | 0 | ? | 0.708µM
CCOC(=O)C1CCN(C(=O)c2nn(-c3ccc(C)cc3)c(=O)c3c2c2ccccc2n3C)CC1 | - | 0 | 0 | 0 | 0 | 0
O=C(/C=C/c1ccc(F)cc1)NC(=S)NNC(=O)c1cnccn1 | 0 | 0 | 0 | ? | 0 | ?
O=C1C2=C(Nc3ccccc3SC2c2ccc(C(F)(F)F)cc2)c2ccccc21 (stereo not drawn) | - | 11.2µM | 0 | - | ? | ?
CCOC(=O)c1ccc(NC(=O)c2nc[nH]c2C(=O)N[C@H](C)c2ccccc2)cc1 | 0 | ? | 0 | ? | ? | 32µM
COc1ccccc1C1CN(Cc2cccc(O)c2)Cc2ccccc2O1 (stereo not drawn) | - | - | - | 0 | - | -
CC(=O)NC(C)c1ccc(Oc2ccc(OC(C)C)cc2)cc1 (stereo not drawn) | - | - | - | - | - | 0
Cc1ccc(CNC(=O)C(Cc2ccccc2)NS(=O)(=O)c2cccs2)cc1 (stereo not drawn) | 0 | 0 | 0 | 0 | ? | 0
O=C(Nc1ccc(N2CCCCC2)cc1)c1ccccn1 | 0 | 0 | 0 | 0 | ? | 1.8µM
O=C(NCCN1CCOCC1)c1cnn(-c2nccc(-c3ccccc3F)n2)c1C1CC1 | - | - | - | 0 | - | -
CSc1ccc2nnc(-c3ccc(C)cc3)n2n1 | - | 0 | 0 | - | - | -
CCCCn1c(NC(=O)c2ccccc2Cl)c(C#N)c2nc3ccccc3nc21 | 0 | ? | 0 | 0 | 5.6µM | ?
CCCCN(C)CCNC(=O)C1CCN(c2nc3ccc(CC)cc3s2)CC1 | - | - | 0 | - | 0 | -
SMILES | GLP1R ag | TGFb inhibitor | HepG2 viability | ATXN viability | GLP-1R inv ag | ATXN2 expr inh
OC(COc1cccc2ccccc12)CN1CCN(c2ccc(Cl)cc2)CC1 (stereo not drawn) | 0 | 16µM | 0 | ? | ? | -
O=C(NNC(=O)c1cccnc1SCc1cccc([N+](=O)[O-])c1)c1ccccn1 | 0 | ? | 0 | 0 | ? | 7.9µM
Cc1cccc(C(C)C)c1NC(=O)c1ccc2c(c1)CCN2S(C)(=O)=O | - | 0 | 0 | 0 | 0 | 0
Cc1[nH]c2ccccc2c1C(c1c[nH]c2ccccc12)c1c(C)[nH]c2ccccc12 | - | 16µM | 0 | - | - | -
Cc1nnsc1-c1nc2ccccc2n1C(CCc1ccccc1)c1nc2ccccc2[nH]1 (stereo not drawn) | - | - | - | - | 11µM | -
CCOc1ccc(Nc2nn(-c3ccc(OC(F)(F)F)cc3)nc2C(C)=O)cc1 | - | 0 | 0 | - | 0 | -
